In the assay the test system is RARa:RXR (NR concentration 270 nM, RXRa partner concentration 90 nM). The assay is described as follows: PBM binding z-score (relative to random genomic background probes); higher = stronger binding; sequences stand for … in GC…GCGATTGACAGCGTAGAATGAAGG
An outline of the steps:
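Ligand-free nuclear receptor dimers were applied to custom Agilent 4×180K protein-binding microarrays whose double-stranded probes carried direct-repeat seeds, single-nucleotide variants, half-site ablations and random human genomic background sequences in 34-nt variable regions. Incubation lasted 1 h. Binding z-scores were computed against the random background probes from regression-normalized fluorescence.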
Consider TCTTGTAGATTAGCAGGTTAAGAAAGCTGGCCAA, for which the PBM binding z-score amounted to 0.552. In turn, CGAACTAGGTCAGAACAGGACAGTGAAGGATGAT displayed a PBM binding z-score of 0.927. Turning to CCTACTGGCCCAAAGGTCATTGATTCCAATGCTC, the PBM binding z-score was found to be 4.8. Under CGAACCAGGGCATGAGTTGATAGCAAATGCCGAT stands -0.0885; under TTCCCAAGGTGAAAGGTCGTTGATGCACGCCTTG, 5.56. CCTGCTACGTCATGGTCAGCTAATCTACAGTATG displayed a PBM binding z-score of -0.116. Under TCGAGTAGGTTACCAATGAGGCATTCAGCTTTCT stands 0.302; under AGTCAAAGTTCATCTAGGTAACGTACGATATGCT, 3.95. As for TCTAGGTGGTCACGGAGGTCACACACGACGGGTA, the PBM binding z-score came to 4.51.

In the case of ACTAGCAGGCCAAGGGTCACCCAAGATTAGTCCG, the PBM binding z-score was determined as 5.22. Sequence GATACAGTGTCAGCTAGAGGCCAGAGTATGGAAA showed a PBM binding z-score of -0.0269.

In turn, CCTTCTGGGCCATCAGGTCATTGATATCAACGTT displayed a PBM binding z-score of 2.31. Sequence TCTTGTAGATAAACAGGAGGTTAAGAAAGATCGA gave a PBM binding z-score of 1.05. For the sequence CCTACTGGGCCAAGGGTCATTGATTCCAATGCTC, the PBM binding z-score is 3.87.

GCTTGGAGATCAAGGTTAAGAAAGACTAAGCTAA registered a PBM binding z-score of 1.12. For the sequence ATCTCTAGGTAAGACTCAGTTCAGCGAAGAACGC, the PBM binding z-score was determined as 0.477. For the sequence TCTAGTTTGTCACGGAGGTCACACACGACGGGTA, the PBM binding z-score amounted to 4.55. TCTGGTAGATCAAGCAGGTTAAGAAAGCCTGAGT: the PBM binding z-score turned out to be 0.213.

For the sequence TTACCAAGGTGAGCTGAGGCCGTTGATCCAACTC, the PBM binding z-score came to 1.15. TCTTGTAGCTCAATAGAGGTTAAGAAAGTGCGCT displayed a PBM binding z-score of 1.28.

In the case of ATCTCTAGGGAACCAAGTTCAGTGAATGCCGAAC, the PBM binding z-score came out at 0.461.

TCTATTAGTTGAAGGACAACCGACGAGTCCGTTT yielded a PBM binding z-score of 0.65. Consider ACTAGCAGGCCAAGTTGGGGTCACTCAAACAAAG, for which the PBM binding z-score turned out to be 5.79. Regarding TTACCAATGTGAGCTGAGGTCGTTGATCCAACTC, the PBM binding z-score came out at 1.53. TCATATAGGTAATACAGGTGAAAATCGGCATCTA returned a PBM binding z-score of 1.46.

TCTGCTAGGTCTGTTGGTCAGCTAACGAGCTGCC returned a PBM binding z-score of -0.461. TCTAGTTGGTCACGGAGGTCAAACACGACGGGTA yielded a PBM binding z-score of 5.16. Sequence TCATTTAGGTAAAAGGTGAAAGTCGGTGTGGTAA came in with a PBM binding z-score of 2.74. Take CGTCCAAGGTCAGAGAGGGCAGTGAATGCCGAGT: the PBM binding z-score was 3.14. Under AATACAGGGTCACTAGGCCAGACTAGGTACGAAT stands 3.87; under ACTTACGGGCCAACGAGGTTATAGCACGCGTATA, 1.16. On to CACCCTAGGTCAGGGCCAGTATAGGAGGAACGTT, for which the PBM binding z-score was 1.49.

CGAACTAGGTCGTTGACAGGACAGTGAATAGTAA displayed a PBM binding z-score of 0.276. With TCGAGTAGGTTACCAAAGGGGCATTCAGCTTTCT, the PBM binding z-score stood at 0.81. For the sequence TCTTGTAGACCAGCAGGTTAAGAAAGCTGGCCAA, the PBM binding z-score is 0.371. Under CCTATTAGTTGACCATAAGGGCAGCCGAAGCTCG stands 0.385. Under CATACATGGTCAGCTAGGCCAGAGTAGGGACGGC stands -0.808; under TCTTGTAGATCAATAGAGTTTAAGAAAGTGCGCT, 0.263; under AGAATGAGGTTATACGTAGATAAGGGAAGAAAGT, 1.65.
